# Most compounds without a hit are left out; they make up all but 1.4% or so of the library.
# ERK EGF inh – EGF-driven ERK pathway inhibition. HEK293-V1b, EGF-stimulated phospho-ERK AlphaScreen. Potency, µM (highest dose often 11.5 µM), inactives show at the top dose activity change, negative = inhibition, usual class: inhibitors. actives 0.41% (n = 130,000). AID 1454;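 further: potency means the concentration at half of the fitted maximal effect; plate controls were stimulated vehicle wells for no effect and unstimulated vehicle basal for full effect; nearly all actives have a fitted effect of over 55% in size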
#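 Phospho-ERK1/2 measured by AlphaScreen (SureFire) after 5 min 25 nM EGF stimulation of V1b-expressing HEK293 cells preincubated 30 min at 37C with titrated compounds; data scaled to DMSO and EGF controls, Hill-fitted AC50.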
# HTT ATP protect – Huntington cell model cytoprotection by ATP luminescence; Potency, µM (titrated, usually from 56.4 µM), for inactives: cytoprotection (ATP increase), hits mostly activators; AID 1471; PC12 HTT-Q103 induced, cytoprotection, ATP luminescence, 40 h; actives 0.14% (n = 230,000); further: potency means the concentration at half of the fitted maximal effect; % of control where 0% means no effect; nearly all actives have a fitted effect of over 45% in size
#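 Huntington model: PC12 line, ecdysone-inducible HTTQ103 exon1–GFP, tebufenozide 100 nM. Test articles in a dose series. Endpoint luminescence from cellular ATP.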
# HttQ103 aggreg – mutant huntingtin aggregation inhibition; PC12 HttQ103-GFP aggregates, Acumen cytometry, 40 h; Potency, µM (highest dose often 46.1 µM), for inactives: at the top dose activity change, negative = inhibition, usual class: inhibitors; actives 1.1% (n = 220,000); further: potency means the concentration at half of the fitted maximal effect; on the % scale 0 is the no-effect control and ±100 the full control effect; nearly all actives have a fitted effect of over 60% in size
#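 Quantitative HTS on tebufenozide-induced (100 nM) PC12 cells stably expressing polyQ103 Huntingtin exon 1–GFP. Reduction of bright GFP aggregates, detected by laser scanning cytometry after lysis, identified actives across the titration.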
# ERK pERK EGF – reduces EGF-stimulated ERK phosphorylation in HEK293 cells; actives 60% (n = 60); AID 1725; shares compounds with ERK EGF inh; Potency, µM (doses to about 57.5 µM), for the others: at the top dose activity change, negative = inhibition, actives largely listed as inhibitors; HEK293 EGF-stimulated ERK phosphorylation, AlphaScreen
# c-Raf inh – c-Raf inhibition, ERK pathway follow-up. activity change, negative = inhibition, % at 76.9 µM. 70 tested, under 10 active. shares compounds with ERK EGF inh. c-Raf kinase inhibition, homogeneous biochemical assay
# MEK inh – ERK pathway inhibitors follow-up: human MEK1 kinase inhibition | shares compounds with ERK EGF inh | homogeneous MEK kinase activity assay, ERK pathway | Potency, µM (highest dose often 76.9 µM), for the others: at the top dose activity change, negative = inhibition, most hits filed as inhibitors | 70 tested, under 10 active | AID 1732
# Target sequence (Q02750 whole entry, looked up): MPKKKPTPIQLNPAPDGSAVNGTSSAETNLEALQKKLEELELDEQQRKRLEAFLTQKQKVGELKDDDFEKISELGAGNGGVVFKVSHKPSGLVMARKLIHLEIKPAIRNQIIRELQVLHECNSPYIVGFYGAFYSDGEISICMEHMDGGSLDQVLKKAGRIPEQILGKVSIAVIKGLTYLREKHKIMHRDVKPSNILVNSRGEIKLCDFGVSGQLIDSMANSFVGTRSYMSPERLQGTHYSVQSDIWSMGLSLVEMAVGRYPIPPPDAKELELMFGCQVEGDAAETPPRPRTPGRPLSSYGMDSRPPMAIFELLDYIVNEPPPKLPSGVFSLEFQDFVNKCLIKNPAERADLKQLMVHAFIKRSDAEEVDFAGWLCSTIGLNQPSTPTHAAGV
# Numbers without * were called inactive; ? = inconclusive; nt = not tested or not shown; [ ] = dose if it differs, or a comment. The call rests on the fitted dose curve; in most records, active means well fitted curve in the direction sought with a large enough effect; inconclusive means small, poorly fitted or top-dose-only effect, or another doubt; inactive means no such curve, though single readings can be large; an effect the other way counts as inactive or inconclusive.
SMILES,ERK EGF inh,HTT ATP protect,HttQ103 aggreg,others
c1ccc(Nc2ncnc3ccc(-c4cccnc4)cc23)cc1,2.5µM*,-51%,nt,ERK pERK EGF=3.5µM*;c-Raf inh=?;MEK inh=0%
COc1ccc(-c2cn[nH]c2-c2ccc(OCc3ccccc3F)cc2O)cc1OC,32µM*,17%[10 µM],-2%[9.22 µM],
COc1cc(NC(=S)N(C)C)c(OC)cc1Cl,9%[57.5 µM],22%[10 µM],-7%[9.22 µM],
CCN(CC)c1ccc2c(C)c(Cl)c(=O)oc2c1,-7%,?,?,
CCCCCC[N+](C)(C)CCSSCC[N+](C)(C)CCCCCC,-13%[57.5 µM],10%[10 µM],-8%[9.22 µM],
CC(=O)Nc1c(I)c(C(=O)O)c(I)c(N(C)C(C)=O)c1I,nt,2%,9%,
CCCCCCCCCCCCCCCC[N+](C)(C)Cc1ccccc1,nt,-97%,?,
COC1C=CC23c4cc5c(cc4CN(CC2O)C3C1)OCO5 (configuration not stated),11%,-36%,nt,
COc1cccc(NC(=S)NNC(=O)C(C)n2nc(C)c([N+](=O)[O-])c2C)c1 (configuration not stated),nt,-16%,-8%,
COC1(OC)N=C(N)C2(C#N)C(c3ccc(C)cc3)C12C#N (configuration not stated),nt,?,3%,
O=C(CSc1nc2ccc(NC(=O)CSc3nnnn3Cc3ccccc3)cc2s1)Nc1ccccc1,3%,11%[10 µM],10%,
CCOC(=O)OCC1OC(c2ccccc2)C=CC1Oc1ccc(F)cc1C (configuration not stated),nt,12%[10 µM],nt,
COc1ccc(C(=O)OC(COc2ccccc2)Cn2ccnc2)cc1 (configuration not stated),7.1µM*,12%[10 µM],-11%,ERK pERK EGF=14µM*;c-Raf inh=-8;MEK inh=-15%
COc1ccc(N=C2C(=Nc3ccc(OC)cc3)N(c3ccc(OC)cc3)C(=S)N2c2ccccc2)cc1,nt,-43%,-6%,ERK pERK EGF=8.9µM*;c-Raf inh=-6;MEK inh=-10%
CCCn1c(CN2CCN(c3cccc(Cl)c3)CC2)nc2c1c(=O)n(C)c(=O)n2C,nt,-128%,5.6µM*,
C[C@H]1C2=C3C(CC[C@H]4C(OCc5ccc(F)cc5C(F)(F)F)OC[C@](C)([C@@H]34)N(C(=O)OC(C)(C)C)C2)C2COC(=O)OCC21 (some centres not stated),-3%,-41%,nt,
O=C(CSCc1ccc(C(=O)O)cc1)Nc1ccccc1,3%,?,29%[9.22 µM],
CCN(CC)CCC[C@H](C)Nc1ccnc2cc(Cl)ccc12,6%[25.7 µM],8%[40.3 µM],-10%,
Clc1ccccc1-c1nnc2sc(CCc3ccccc3)nn12,nt,-16%[0.074 µM],-33%,
O=C(O)c1ccc(-c2cccc([N+](=O)[O-])c2)o1,4%[57.5 µM],18%[10 µM],5%[9.22 µM],
COC(=O)C1(Cc2ccccc2)C=C2C(=C(C(C)C)C(=O)C2C)CN1 (configuration not stated),3%,-80%,nt,
NC(=S)n1[nH]c(-c2ccc([N+](=O)[O-])cc2)c(N=Nc2ccccc2[N+](=O)[O-])c1=O,3%,12%[10 µM],4%,
Cn1c(=O)cc(Nc2ccccc2)c2c(=O)n(-c3ccccc3)c(=O)n(-c3ccccc3)c21,5µM*,-5%[10 µM],13%[9.22 µM],ERK pERK EGF=10µM*;c-Raf inh=-5;MEK inh=-15%
O=C(NCCO)c1ccc(Cl)cc1,nt,-6%[10 µM],nt,
CC[C@H](C)C(=O)O[C@H]1CCC=C2C=C[C@H](C)[C@H](CC[C@@H]3C[C@H](O)CC(=O)O3)C21 (some centres not stated),23%,nt,nt,
SMILES,ERK EGF inh,HTT ATP protect,HttQ103 aggreg,others
COC(=O)C1=C(C)NC(C)=C(C(=O)OCCN(C)Cc2ccccc2)[C@H]1c1cccc([N+](=O)[O-])c1,10%[25.7 µM],-51%[17.1 µM],nt,
Cc1cc(C)cc(-n2nnnc2SCC(=O)Nc2cccc(NC(=O)c3ccco3)c2)c1,nt,-9%,12%,
Cc1cnc(C(=O)Nc2ccccc2F)cn1,nt,-19%,11%[9.22 µM],
COc1ccc(N=C2C(=Nc3ccc(OC)cc3)N(c3ccc(OC)cc3)C(=S)N2C)cc1,nt,10%,-4%,ERK pERK EGF=7.9µM*;c-Raf inh=6;MEK inh=-13%
Cc1ccc(NC(=O)c2oc3c(c2C)C(=O)CC(C)(C)C3)cc1,nt,-6%[0.074 µM],-13%,
CC(=O)Nc1sc(N)nc1-c1ccccc1,nt,-19%,-1%,
CCCOc1ccc(/C=C/c2[nH]c(=O)[nH]c(=O)c2[N+](=O)[O-])cc1OCC,-6%[57.5 µM],0%[10 µM],2%[9.22 µM],
O=c1c(Cc2ccc(Cl)cc2Cl)c(O)ccn1Cc1ccc(Cl)cc1,nt,-4%[10 µM],20µM*,
COC(=O)C(Cc1ccccc1)N1CCS(=O)(=O)CC1 (configuration not stated),12%,-22%,8%[9.22 µM],
N#CC(C#N)=C1C=CC=CN1/C(=C\c1ccco1)C(=O)c1ccc(Cl)cc1,10µM*,?,3.5µM*,ERK pERK EGF=?;c-Raf inh=-15;MEK inh=-19%
COc1cccc(-c2nnc3n2N=C(C(C)(C)C)CS3)c1,nt,34%,2µM*,
Cc1sc2ncnc(Sc3nnnn3-c3ccc(Cl)cc3)c2c1C,nt,-110%[10 µM],-51%,ERK pERK EGF=-3%;c-Raf inh=-12;MEK inh=3%
N#CC(=C(/N)Sc1ccccc1N)/C(C#N)=C(/N)Sc1ccccc1N,0.89µM*,-40%[1.9 µM],nt,c-Raf inh=-2
CCC(=O)NC(c1ccc(OC)cc1)c1cc(Cl)c2cccnc2c1O (configuration not stated),1%,-8%[10 µM],-3%[9.22 µM],
O=C(c1cc(-c2cccs2)nc2ccccc12)N1CCN(S(=O)(=O)c2ccccc2)CC1,nt,0%,4%,
COc1ccccc1CNc1ncnc2ccc(-c3cccc(NS(C)(=O)=O)c3)cc12,nt,-256%,nt,
O=c1cnc2cnc(N3CCNCC3)nc2n1Cc1ccc(F)cc1,nt,16%,nt,
N#C/C(=C(/N)Sc1ccc(N)cc1)c1ccccc1C(F)(F)F,0.89µM*,-46%,nt,c-Raf inh=12;MEK inh=-16%
CNc1cccc2c1C(=O)c1ccccc1C2=O,10µM*,12%[10 µM],-4%,ERK pERK EGF=14µM*;c-Raf inh=-9;MEK inh=-19%
COc1ccc2c(c1)OCC(Cc1ccc(OC)c(O)c1)C2=O (configuration not stated),7%,-253%,nt,
Cc1ccccc1C(=O)N1CCN(C(c2ccccc2)c2ccccc2)CC1,-8%[57.5 µM],12%[10 µM],-27%[9.22 µM],
Cc1cccc(N=C2NC(=O)/C(=C/c3cccn3C)S2)c1,1%[57.5 µM],17%[10 µM],24%[9.22 µM],
COC(=O)C1OC(=O)C2O[C@@]23[C@]2(C)C(OC(C)=O)CC4C(C)(C)C(=O)CC[C@]4(C)C2CC[C@@]13C (some centres not stated),12%,-70%,nt,
C=C[C@]1(C)CC(=O)[C@@]2(O)[C@@]3(C)C(O)CCC(C)(C)C3C(O)C(OC(C)=O)[C@@]2(C)O1 (some centres not stated),?,-36%,nt,ERK pERK EGF=-16%;c-Raf inh=-4;MEK inh=-19%
COc1cc2ncnc(Nc3cccc(Cl)c3)c2cc1OC,0.25µM*,?,nt,ERK pERK EGF=0.2µM*;c-Raf inh=?;MEK inh=-15%
SMILES,ERK EGF inh,HTT ATP protect,HttQ103 aggreg,others
O=c1cc(-c2ccc(O)cc2)oc2cccc(O)c12,-4%,-49%[1.9 µM],nt,ERK pERK EGF=-12%;c-Raf inh=?;MEK inh=-6%
O=C(NC(=S)Nc1cccc2[nH]ncc12)c1ccccc1,7%,-9%,10µM*,
CCOC(=O)c1cc2ccccc2n1CCN(CC)CC,nt,18%,7%,
Cc1c(NC(=O)c2ccc(Cl)nc2)cccc1-c1nc2cccnc2s1,?,8%[10 µM],-11%[9.22 µM],
O=C(O)NCc1ccccc1 (tested in a mixture with another compound),nt,-5%[10 µM],nt,
CC(=O)c1ccc(NC(=O)COC(=O)c2ccccc2N=Nc2ccc(N(C)C)cc2)cc1,28%,-55%[10 µM],?,
Fc1cccc(Nc2ncnc3sc4c(c23)CCC4)c1,3.2µM*,-24%[10 µM],?,ERK pERK EGF=10µM*;c-Raf inh=?;MEK inh=8%
